Data taken from PubChem BioAssay (Tox21).
Results filed as inconclusive are left out. Values without a mark were called inactive. Calls of active or inactive are those of the source. Calls come from the whole dose curve; as a rule, active = well fitted cell-killing curve with a large enough effect in the repeat runs; inconclusive = weak or mixed curves, or effect the other way; inactive = flat fitted curve, though single readings scatter.

assay: qHTS RealTime-Glo MT Cell Viability Assay in HEK293 cells - 24 hour (AID 1224886); details: RealTime-Glo luminescence; series mostly up to 76.8 µM; activity change, negative = cytotoxicity: at the top concentration; note: nearly all actives have a fitted effect of over 50% in size; for activity change, negative = cytotoxicity: top concentration of the series differs between compounds
Description: National Center for Advancing Translational Sciences [NCATS]
NIH Chemical Genomics Center [NCGC]
U.S. Environmental Protection Agency [EPA]
National Institutes of Environmental Health Sciences [NIEHS]
National Toxicology Program [NTP]
U.S. Food and Drug Administration [FDA]
Measure of cell viability is critical in the cell-base assay. Analysis of cell viability is necessary for the characterization of cell responses to cytotoxic drugs and environmental stress. A RealTime-Glo MT Cell Viability Assay to monitor cell viability in real time of continues cell culture during 40 hours of compound treatment was used to screen Tox21 10K library compounds in Hek293 cells. The RealTime-Glo MT Cell Viability Assay is a nonlytic, homogeneous, bioluminescent method to measure cell viability in real time using a simple, plate-based method. The assay involves adding NanoLuc luciferase and a cell-permeant prosubstrate to cells in culture. Viable cells reduce the proprietary prosubstrate to generate a substrate for NanoLuc luciferase. This substrate diffuses from cells into the surrounding culture medium, where it is rapidly used by the NanoLuc Enzyme to produce a luminescent signal. The signal correlates with the number of viable cells, making the assay well suited for cytotoxicity studies.
Tox21 Assay Protocol Summary:
The mixture of Hek293 cell suspension and reagents were dispensed at 600cells/6 ul/well in 1536-well tissue culture treated black solid bottom plates using a Multidrop dispenser. After the assay plates were incubated at a 37 C/5% CO2 incubator for 5 hours, 23 nL of compounds dissolved in DMSO, positive and negative controls was transferred to the assay plate by a pintool work station. The plates were incubated at 37 C for 40 hours. The luminescence intensity were measured at 0h, 8h, 16h, 24h, 32h and 40h time points using ViewLux plate reader during compound treatment.
% is set by controls: 0 for no effect and ±100 for the full control effect; potency is the fitted concentration of half-maximal effect.

| SMILES | activity change, negative = cytotoxicity | Potency |
| --- | --- | --- |
| C=CCCCCCCCCCCCCCCCC | -6.06% [at 6.97 µM] |  |
| CC1=CC(O)CC(C)(C)C1 (stereo not given) | 9.47% |  |
| CCCC1C(CC)=CC(CC)=CN1c1ccccc1 (stereo not given) |  | 13.8 µM (active) |
| C1COCO1 | -7.4% |  |
| CCOC(=O)c1ccccc1OC | 1.56% |  |
| CC(Cl)C(Cl)Cl (stereo not given) | -13% |  |
| OC(CCCN1CCCCC1)(c1ccccc1)c1ccccc1 | -2.96% [at 35.3 µM] |  |
| O=C1NCCN1 | 5.85% |  |
| Cc1oc(C)c(C(=O)Nc2ccccc2)c1C |  | 34.7 µM (active) |
| CCCc1c(OCCCOc2ccc(OCC(=O)O)cc2)ccc(C(C)=O)c1O | -6.85% |  |
| COc1ccccc1N=Nc1c(S(=O)(=O)O)cc2cc(S(=O)(=O)O)cc(NC(C)=O)c2c1O | -11.3% |  |
| Cc1cc2nc3ccc(=[N+](C)C)cc-3sc2cc1N |  | 2.68 µM (active) |
| CC(C)OCC1CO1 (stereo not given) | 8.43% |  |
| O=C(O)Cc1ccc(-c2ccccc2)cc1 | 10.1% [at 35.3 µM] |  |
| CC(N)CN (stereo not given) | 1.91% |  |
| CCc1c2c(nc3ccc(OC(=O)N4CCC(N5CCCCC5)CC4)cc13)-c1cc3c(c(=O)n1C2)COC(=O)[C@]3(O)CC |  | 2.68 µM (active) |
| O=S(=O)(c1ccccc1)c1ccc(Cl)cc1 | -3.32% |  |
| CC1(C)C2=CCCC(C)(C)[C@]23CC[C@H]1C3 | -7.8% |  |
| O=C(O)c1c(O)c(-c2ccccc2)nc2ccccc12 | 10.2% [at 35.3 µM] |  |
| CCCCCCCCCCCCCCCCBr | 6% [at 15.8 µM] |  |

| SMILES | activity change, negative = cytotoxicity | Potency |
| --- | --- | --- |
| CC(=O)Nc1ccccc1C | 0% |  |
| COCCOC(=O)C1=C(C)NC(C)=C(C(=O)OC/C=C/c2ccccc2)C1c1cccc([N+](=O)[O-])c1 (stereo not given) | -23.9% [at 35.3 µM] |  |
| CNC(=O)N(c1ccccc1)c1ccccc1 | -0.728% |  |
| Brc1cc(-c2ccc(Br)c(Br)c2Br)cc(Br)c1Br | 1.19% [at 35.3 µM] |  |
| COc1cc2ncnc(Nc3ccc(F)c(Cl)c3)c2cc1OCCCN1CCOCC1 |  | 9.52 µM (active) |
| c1ccc(COCc2ccccc2)cc1 | 16.4% |  |
| CCN(Cc1cccc(S(=O)(=O)O)c1)c1ccc(C(=C2C=CC(=[N+](CC)Cc3cccc(S(=O)(=O)[O-])c3)C=C2)c2ccccc2)cc1 | 6.5% [at 35.3 µM] |  |
| O=C(Nc1ccc([N+](=O)[O-])cc1)Nc1ccc([N+](=O)[O-])cc1 |  | 8.49 µM (active) |
| O=C1OCCN1/N=C/c1ccc([N+](=O)[O-])o1 | 3.56% [at 35.3 µM] |  |
| CCCOC(=O)c1ccc(N)cc1 | -15.3% [at 35.3 µM] |  |
| CCOC(=O)c1ccccc1C | 0.711% |  |
| CC(=O)N(c1onc(C)c1C)S(=O)(=O)c1ccc(N)cc1 | 0.463% [at 35.3 µM] |  |
| Cc1cc(C(=C2C=CC(=Nc3ccc(S(=O)(=O)O)cc3S(=O)(=O)O)C=C2)c2ccc(Nc3ccc(S(=O)(=O)O)cc3)cc2)ccc1N | -5.63% [at 35.3 µM] |  |
| CCCCN(CCCC)C(=S)SSC(=S)N(CCCC)CCCC |  | 48.5 µM (active) |
| COC(=O)c1cc(Cl)ccc1NS(=O)(=O)C(F)(F)F | 1.63% [at 35.3 µM] |  |
| CC#N | 1.21% |  |
| CC(C)(C)C(=O)O | 6.07% |  |
| Cc1oncc1C(=O)Nc1ccc(C(F)(F)F)cc1 |  | inactive |
| OCCSc1ccccc1 | -1.44% |  |
| C/C=C(\C)C(=O)OCCC(C)CCC=C(C)C (stereo not given) | 3.17% |  |
